Results published in PubChem BioAssay AID1159580 (chemical genetic matrix, 2015).
Hit rate of the full screen: of about 5,500 compounds, about 2,000 (36%) were called active. Not shown: some 18% with an inconclusive outcome. No stated cut-off is given here; in the data, active means normalized growth mostly below about 0.91 (no sharp cut-off); inconclusive means no clear call, values can overlap the other calls; inactive means mostly above about 0.92. The list shows a part of the results.

Assay: chemical genetic growth profiling, strain panel (AID 1159580);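 further: tested at 20 µM; growth read once vehicle control cultures reached saturation at 30 °C; 1 = growth at the plate median or of vehicle wells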
Details: growth OD
[1] = S. cerevisiae deletion strains, locus YDL101C, strain DUN1, stronger effect = lower value
[2] = S. cerevisiae deletion strains, locus YHR030C, strain SLT2, stronger effect = lower value

Measured: normalized growth

CCCCCc1ccc(S(=O)(=O)Nc2cccnc2Oc2ccc(Cl)cc2)cc1
inactive: S. cerevisiae deletion strains, locus YAL013W, strain DEP1, stronger effect = lower value 0.988 | S. cerevisiae deletion strains, locus YBR229C, strain ROT2, stronger effect = lower value 1 | [1] 0.992 | S. cerevisiae deletion strains, locus YDL134C, strain PPH21, stronger effect = lower value 0.994 | S. cerevisiae deletion strains, locus YDR150W, strain NUM1, stronger effect = lower value 1 | S. cerevisiae deletion strains, locus YEL061C, strain CIN8, stronger effect = lower value 1 | S. cerevisiae deletion strains, locus YGR078C, strain PAC10, stronger effect = lower value 1 | [2] 0.965 | S. cerevisiae deletion strains, locus YHR087W, strain rtc3, stronger effect = lower value 0.987 | S. cerevisiae deletion strains, locus YJL187C, strain SWE1, stronger effect = lower value 0.998 | S. cerevisiae deletion strains, locus YJR043C, strain POL32, stronger effect = lower value 0.988 | S. cerevisiae deletion strains, locus YJR075W, strain HOC1, stronger effect = lower value 0.964 | S. cerevisiae deletion strains, locus YLR039C, strain RIC1, stronger effect = lower value 0.951 | S. cerevisiae deletion strains, locus YLR058C, strain SHM2 (second series), stronger effect = lower value 0.994 | S. cerevisiae deletion strains, locus YLR085C, strain ARP6, stronger effect = lower value 1 | S. cerevisiae deletion strains, locus YLR262C, strain YPT6, stronger effect = lower value 0.951 | S. cerevisiae deletion strains, locus YML094W, strain GIM5, stronger effect = lower value 0.998 | S. cerevisiae deletion strains, locus YMR219W, strain ESC1, stronger effect = lower value 0.996 | S. cerevisiae deletion strains, locus YMR263W, strain SAP30, stronger effect = lower value 0.997 | S. cerevisiae deletion strains, locus YMR307W, strain GAS1, stronger effect = lower value 0.992 | S. cerevisiae deletion strains, locus YNL128W, strain TEP1, stronger effect = lower value 1.01 | S. cerevisiae deletion strains, locus YNL153C, strain GIM3, stronger effect = lower value 1 | S. cerevisiae deletion strains, locus YNL298W, strain CLA4 (second series), stronger effect = lower value 1.01 | S. cerevisiae deletion strains, locus YNL322C, strain KRE1, stronger effect = lower value 0.995 | S. cerevisiae deletion strains, locus YNR030W, strain Alg12, stronger effect = lower value 0.984 | S. cerevisiae deletion strains, locus YOL006C, strain TOP1, stronger effect = lower value 0.986 | S. cerevisiae deletion strains, locus YPL055C, strain LGE1, stronger effect = lower value 0.989 | S. cerevisiae deletion strains, locus YPL241C, strain CIN2, stronger effect = lower value 1.08 | S. cerevisiae deletion strains, locus YPR135W, strain CTF4, stronger effect = lower value 1.02 | S. cerevisiae strains, strain wild type, stronger effect = lower value 1

CCCCCc1ccc(S(=O)(=O)Nc2ncc(C)cc2Br)cc1
active: [2] 0.568 | S. cerevisiae deletion strains, locus YKL048C, strain ELM1, stronger effect = lower value 0.793 | S. cerevisiae deletion strains, locus YLR113W, strain HOG1, stronger effect = lower value 0.674 | S. cerevisiae deletion strains, locus YPL256C, strain CLN2, stronger effect = lower value 0.792
inactive: S. cerevisiae deletion strains, locus YAR019C, strain CDC15, stronger effect = lower value 0.955 | S. cerevisiae deletion strains, locus YBL105C, strain PKC1, stronger effect = lower value 0.953 | S. cerevisiae deletion strains, locus YBR135W, strain CKS1, stronger effect = lower value 0.942 | S. cerevisiae deletion strains, locus YBR136W, strain MEC1, stronger effect = lower value 0.952 | S. cerevisiae deletion strains, locus YBR160W, strain CDC28, stronger effect = lower value 0.947 | S. cerevisiae deletion strains, locus YDL017W, strain CDC7, stronger effect = lower value 0.953 | S. cerevisiae deletion strains, locus YDL028C, strain MPS1, stronger effect = lower value 0.953 | [1] 0.962 | S. cerevisiae deletion strains, locus YDL108W, strain KIN28, stronger effect = lower value 0.951 | S. cerevisiae deletion strains, locus YDL132W, strain cdc53, stronger effect = lower value 0.962 | S. cerevisiae deletion strains, locus YDL214C, strain PRR2, stronger effect = lower value 0.832 | S. cerevisiae deletion strains, locus YDR052C, strain DBF4, stronger effect = lower value 0.962 | S. cerevisiae deletion strains, locus YDR054C, strain cdc34, stronger effect = lower value 0.945 | S. cerevisiae deletion strains, locus YDR226W, strain ADK1, stronger effect = lower value 0.959 | S. cerevisiae deletion strains, locus YDR477W, strain SNF1, stronger effect = lower value 0.873 | S. cerevisiae deletion strains, locus YER123W, strain YCK3, stronger effect = lower value 0.835 | S. cerevisiae deletion strains, locus YER133W, strain GLC7, stronger effect = lower value 0.884 | S. cerevisiae deletion strains, locus YFL009W, strain cdc4, stronger effect = lower value 0.957 | S. cerevisiae deletion strains, locus YFL029C, strain CAK1, stronger effect = lower value 0.949 | S. cerevisiae deletion strains, locus YFR003C, strain YPI1, stronger effect = lower value 0.959 | S. cerevisiae deletion strains, locus YFR019W, strain FAB1, stronger effect = lower value 0.939 | S. cerevisiae deletion strains, locus YFR028C, strain CDC14, stronger effect = lower value 0.95 | S. cerevisiae deletion strains, locus YGR040W, strain KSS1, stronger effect = lower value 0.865 | S. cerevisiae deletion strains, locus YGR052W, strain FMP48, stronger effect = lower value 0.847 | S. cerevisiae deletion strains, locus YGR092W, strain DBF2, stronger effect = lower value 0.769 | S. cerevisiae deletion strains, locus YHR079C, strain IRE1, stronger effect = lower value 0.835 | S. cerevisiae deletion strains, locus YHR082C, strain KSP1, stronger effect = lower value 0.857 | S. cerevisiae deletion strains, locus YHR205W, strain SCH9, stronger effect = lower value 0.702 | S. cerevisiae deletion strains, locus YIL147C, strain SLN1, stronger effect = lower value 0.96 | S. cerevisiae deletion strains, locus YJL095W, strain BCK1, stronger effect = lower value 0.789 | S. cerevisiae deletion strains, locus YJL128C, strain PBS2, stronger effect = lower value 0.852 | S. cerevisiae deletion strains, locus YJL157C, strain FAR1, stronger effect = lower value 0.863 | S. cerevisiae deletion strains, locus YJR016C, strain ILV3, stronger effect = lower value 0.96 | S. cerevisiae deletion strains, locus YJR066W, strain TOR1 (second series), stronger effect = lower value 0.856 | S. cerevisiae deletion strains, locus YJR066W, strain TOR1, stronger effect = lower value 0.906 | S. cerevisiae deletion strains, locus YKL067W, strain YNK1, stronger effect = lower value 0.853 | S. cerevisiae deletion strains, locus YKL101W, strain HSL1, stronger effect = lower value 0.78 | S. cerevisiae deletion strains, locus YKL193C, strain SDS22, stronger effect = lower value 0.964 | S. cerevisiae deletion strains, locus YKL203C, strain TOR2, stronger effect = lower value 0.936 | S. cerevisiae deletion strains, locus YLR133W, strain CKI1, stronger effect = lower value 0.845 | S. cerevisiae deletion strains, locus YLR403W, strain SFP1, stronger effect = lower value 0.779 | S. cerevisiae deletion strains, locus YML070W, strain DAK1, stronger effect = lower value 0.78 | S. cerevisiae deletion strains, locus YMR001C, strain CDC5, stronger effect = lower value 0.955 | S. cerevisiae deletion strains, locus YMR205C, strain PFK2 (second series), stronger effect = lower value 0.836 | S. cerevisiae deletion strains, locus YMR277W, strain FCP1, stronger effect = lower value 0.956 | S. cerevisiae deletion strains, locus YNL006W, strain LST8, stronger effect = lower value 0.968 | S. cerevisiae deletion strains, locus YNL020C, strain ARK1, stronger effect = lower value 0.796 | S. cerevisiae deletion strains, locus YNL161W, strain CBK1, stronger effect = lower value 0.961 | S. cerevisiae deletion strains, locus YNL183C, strain NPR1, stronger effect = lower value 0.806 | S. cerevisiae deletion strains, locus YNL207W, strain RIO2, stronger effect = lower value 0.968 | S. cerevisiae deletion strains, locus YNL222W, strain SSU72, stronger effect = lower value 0.951 | S. cerevisiae deletion strains, locus YNL307C, strain MCK1 (second series), stronger effect = lower value 0.811 | S. cerevisiae deletion strains, locus YOL078W, strain AVO1, stronger effect = lower value 0.95 | S. cerevisiae deletion strains, locus YOL136C, strain PFK27, stronger effect = lower value 0.818 | S. cerevisiae deletion strains, locus YOR061W, strain CKA2, stronger effect = lower value 0.815 | S. cerevisiae deletion strains, locus YOR119C, strain RIO1, stronger effect = lower value 0.893 | S. cerevisiae deletion strains, locus YOR231W, strain MKK1, stronger effect = lower value 0.783 | S. cerevisiae deletion strains, locus YOR329C, strain SCD5, stronger effect = lower value 0.957 | S. cerevisiae deletion strains, locus YPL031C, strain PHO85, stronger effect = lower value 0.882 | S. cerevisiae deletion strains, locus YPL153C, strain RAD53, stronger effect = lower value 0.829 | S. cerevisiae deletion strains, locus YPL204W, strain HRR25, stronger effect = lower value 0.843 | S. cerevisiae deletion strains, locus YPL209C, strain IPL1, stronger effect = lower value 0.955 | S. cerevisiae deletion strains, locus YPR025C, strain CCL1, stronger effect = lower value 0.955 | S. cerevisiae deletion strains, locus YPR106W, strain ISR1, stronger effect = lower value 0.921 | S. cerevisiae deletion strains, locus YPR111W, strain DBF20, stronger effect = lower value 0.903 | S. cerevisiae deletion strains, strain NNK1, stronger effect = lower value 0.923 | S. cerevisiae deletion strains, strain TSCII, stronger effect = lower value 0.955
